Assay outcomes: PubChem, several laboratories
Shown is part of a subset that was picked to be rich in hits.
GIRK2 activator: Activators of human GIRK2-containing channels | P48051 | HEK293 GIRK2/NPY4 cells, thallium flux fluorescence | activation (% efficacy), % for hits at 37.5 µM | 34,000 tested, under 10 active;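 active means primary screen hit, no activity in plain HEK293 cells, and in GIRK2-only cells above 5% efficacy rising with concentration; inactive means the rest, including fluorescent compounds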;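 further: efficacy is normalized control-subtracted fluorescence 15 s after thallium addition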
AMPAR-TARP mod: modulators of AMPA receptor GluA2-stargazin complexes; O88602+P19491; HEK293 GluA2+stargazin, membrane potential dye (FDSS), glutamate EC50; hits were called plate by plate, in both directions; calls only at 30 µM; actives 3.5% (n = 40,000);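 active means any of four per-well response measures lying three or more SD from its plate-wide compound average, in either direction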
Target sequence (O88602 whole entry, looked up): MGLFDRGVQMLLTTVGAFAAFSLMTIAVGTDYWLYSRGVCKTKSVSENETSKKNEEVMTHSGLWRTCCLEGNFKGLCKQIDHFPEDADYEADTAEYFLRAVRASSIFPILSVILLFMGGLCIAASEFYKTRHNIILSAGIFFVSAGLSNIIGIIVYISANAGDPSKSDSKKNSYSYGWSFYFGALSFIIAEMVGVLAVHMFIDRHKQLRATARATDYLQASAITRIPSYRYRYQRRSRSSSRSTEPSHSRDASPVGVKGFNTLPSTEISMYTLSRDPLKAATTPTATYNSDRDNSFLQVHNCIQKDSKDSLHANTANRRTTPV
Target sequence (P19491 whole entry, looked up): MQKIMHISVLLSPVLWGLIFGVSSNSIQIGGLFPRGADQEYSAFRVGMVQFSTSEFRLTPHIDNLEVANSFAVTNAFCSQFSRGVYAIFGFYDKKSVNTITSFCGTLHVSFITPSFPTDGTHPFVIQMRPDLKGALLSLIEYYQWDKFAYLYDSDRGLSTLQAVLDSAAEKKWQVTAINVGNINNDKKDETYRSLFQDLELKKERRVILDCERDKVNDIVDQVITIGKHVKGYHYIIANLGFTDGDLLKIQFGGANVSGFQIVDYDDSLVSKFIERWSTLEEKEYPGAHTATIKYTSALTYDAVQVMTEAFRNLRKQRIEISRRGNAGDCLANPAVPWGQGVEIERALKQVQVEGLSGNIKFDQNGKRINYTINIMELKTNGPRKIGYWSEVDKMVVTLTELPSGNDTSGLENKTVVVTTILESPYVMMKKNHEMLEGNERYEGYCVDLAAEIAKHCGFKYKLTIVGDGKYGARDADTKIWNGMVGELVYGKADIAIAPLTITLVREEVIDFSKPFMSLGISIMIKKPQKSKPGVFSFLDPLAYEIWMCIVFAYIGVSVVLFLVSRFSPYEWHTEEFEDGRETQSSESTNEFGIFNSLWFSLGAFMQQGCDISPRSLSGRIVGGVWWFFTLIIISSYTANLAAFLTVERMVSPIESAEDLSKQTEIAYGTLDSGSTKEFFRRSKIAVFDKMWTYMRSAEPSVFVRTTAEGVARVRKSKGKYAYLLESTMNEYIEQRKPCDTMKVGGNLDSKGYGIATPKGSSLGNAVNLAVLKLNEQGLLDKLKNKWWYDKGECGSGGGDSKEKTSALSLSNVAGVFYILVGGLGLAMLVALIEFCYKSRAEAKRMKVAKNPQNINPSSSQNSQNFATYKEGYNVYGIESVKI
Each line names hits and unclear results; the compound was inactive in the other large screens.

CCc1nnsc1C(=O)Nc1ccc(S(=O)(=O)N(C)Cc2ccccc2)cc1	none
Cc1cc(C)c(S(=O)(=O)N2CCN(S(=O)(=O)N3CCCC3)CC2)c(C)c1	none
O=C(C1CC1)N1CCN(c2ccc(-c3ccc(Cl)cc3)nn2)CC1	none
CCCOc1cn(-c2ccc(F)cc2)nc1C(=O)N1CCN(C(C)=O)CC1	none
O=C(c1ccccc1)c1ccc(OCC(O)CNc2ccc(F)cc2)cc1 (configuration not stated)	AMPAR-TARP mod active
CSc1ccccc1CN1CCC(CNC(=O)/C=C/c2ccc3c(c2)OCO3)CC1	none
O=C(c1c[nH]c2ccccc12)N1CC(C(=O)N2CCC3(CC2)OCCO3)C1	none
Cn1cc(C(=O)NC2CCCCCC2)c2[nH]c(=O)n(Cc3ccccc3)c(=O)c21	none (no result: GIRK2 activator)
CCCc1c(C(=O)NC2CCCC2)nnn1-c1ccc(Cl)cc1	AMPAR-TARP mod active
COc1ccccc1CCNC(=O)Cn1nc(-c2ccc(OC)c(OC)c2)ccc1=O	none
O=C(/C=C/c1ccccc1)NCC1CCN(Cc2ccsc2)CC1	AMPAR-TARP mod active
COC1CCN(S(=O)(=O)c2ccc3ccccc3c2)CC1	none (no result: GIRK2 activator)
COC(=O)c1c(NC(=O)c2ccco2)sc2c1CC(C)(C)NC2(C)C	AMPAR-TARP mod active
Cc1nn(C2CCS(=O)(=O)C2)c2nc(-c3ccco3)cc(C(=O)NCc3c(F)cccc3F)c12 (configuration not stated)	none
O=S(=O)(NCC(O)c1ccc(C(F)(F)F)cc1)c1ccc2c(c1)CCCC2 (configuration not stated)	none
O=C(Nc1nnc(-c2ccc(Br)s2)o1)c1cc(Cl)ccc1Cl	AMPAR-TARP mod active
COc1ccc(C(=O)Nc2cc(C)nn2-c2nc3c(cnn3-c3cccc(C)c3C)c(=O)[nH]2)c(OC)c1	none (no result: AMPAR-TARP mod)
COc1ccc(OCC(O)Cn2c(N3CCN(C)CC3)nc3c2c(=O)n(C)c(=O)n3C)cc1 (configuration not stated)	AMPAR-TARP mod active (no result: GIRK2 activator)
CCCc1cc(NCC2CCCO2)n2c(nc3ccccc32)c1C#N (configuration not stated)	AMPAR-TARP mod active
CC(=O)c1cccc(NC(=O)c2ccc(S(=O)(=O)N(C)Cc3ccccc3)cc2)c1	none (no result: GIRK2 activator)
COc1cc(OC)c(NC(=O)Cn2nc3c(cc2=O)CCCC3)cc1Cl	AMPAR-TARP mod active
CCOc1ccc(N2C(=S)NC3CC2(C)Oc2ccc(F)cc23)cc1 (configuration not stated)	none (no result: GIRK2 activator)
Cc1ccc(OCCCCn2c(CNC(=O)c3ccco3)nc3ccccc32)cc1	none (no result: AMPAR-TARP mod)
COC(=O)C1=C(CS(=O)(=O)c2ccc(OC)c(OC)c2)NC(=O)NC1c1ccc(O)cc1 (configuration not stated)	none (no result: GIRK2 activator)
C=C(C)Cn1c(=O)c2c(nc3n2CCCN3c2ccc(OC)cc2OC)n(C)c1=O	none (no result: GIRK2 activator)
Cc1nnc(C2CCN(C(=O)C3CC(=O)N(c4ccc(Cl)cc4)C3)CC2)s1 (configuration not stated)	none
Cc1cn2c3c(=O)n(Cc4c(Cl)cccc4Cl)c(=O)n(C)c3nc2n1CCO	none
COC(=O)C1=C(CS(=O)(=O)c2ccc(OC)c(OC)c2)NC(=O)NC1c1cccc(Cl)c1 (configuration not stated)	none (no result: GIRK2 activator)
CCNC(=O)CSc1nc(-c2ccccc2)c(NC(=O)CCc2ccc(OC)cc2)s1	none
Cc1cc(C(=O)N2CCN(C)CC2)nn1CC(=O)N1CCCC(C)C1 (configuration not stated)	none
CS(=O)(=O)c1ccc2nc(NC(=O)c3ccc(=O)n(Cc4c(F)cccc4Cl)c3)sc2c1	none
C#CCn1c(SCCOc2cccc(OC)c2)nc2ccccc21	AMPAR-TARP mod active (no result: GIRK2 activator)
CC(C)S(=O)(=O)c1ccc(C(=O)Nc2ccc3c(c2)C(=O)N(C)C3=O)cc1	none
CCOc1cccc2sc(NC(=O)c3ccnn3C)nc12	none (no result: GIRK2 activator)
C=CCN1C(=O)SC(CC(=O)Nc2ccc([N+](=O)[O-])cc2)C1=O (configuration not stated)	AMPAR-TARP mod active
O=C(Nc1ccccc1Br)c1n[nH]nc1Nc1cccc(Cl)c1	none
CCn1c(C2CC(=O)N(Cc3ccccc3)C2)nc2ccccc21 (configuration not stated)	none (no result: GIRK2 activator)
COc1ccc(N2CC(C)Cn3c2nc2c3c(=O)n(CC(N)=O)c(=O)n2C)c(OC)c1 (configuration not stated)	none (no result: GIRK2 activator)
c1coc(CNc2nc(N3CCCCC3)nc3ccccc23)c1	AMPAR-TARP mod active (no result: GIRK2 activator)
CC(=O)N1CCN(c2oc(-c3ccccc3C)nc2S(=O)(=O)c2ccc(C)cc2)CC1	AMPAR-TARP mod active
O=C(Nc1ccc([N+](=O)[O-])cc1)C(=O)N1CCN(c2ccc(F)cc2)CC1	AMPAR-TARP mod active (no result: GIRK2 activator)
CC(C)NC(=O)c1ccc(Cn2c(SCC#N)nc3ccccc3c2=O)cc1	none
CN(Cc1ccco1)S(=O)(=O)c1ccc(C(=O)Nc2nc(-c3cccc([N+](=O)[O-])c3)cs2)cc1	none (no result: GIRK2 activator)
O=C(C1c2ccccc2Oc2ccccc21)N1CCN(c2ccc(-c3ccncc3)nn2)CC1	AMPAR-TARP mod active
CSc1ccccc1C(=O)Nc1ccc2c(c1)CN(C(=O)c1ccco1)CC2	none
COc1ccc(C(=O)Nc2ccc(Cl)cn2)cc1S(=O)(=O)N1CCOCC1	none (no result: GIRK2 activator)
Cc1ccc(C(=O)N2CCN(c3nc(C)cc(N4CCCC4)n3)CC2)cc1	AMPAR-TARP mod active (no result: GIRK2 activator)
O=C(Nc1cccc([N+](=O)[O-])c1)C(=O)N1CCN(c2cccc(Cl)c2)CC1	AMPAR-TARP mod active (no result: GIRK2 activator)
COc1ccc(C(=O)/C=C/c2ccc(OC)cc2OC)cc1	none (no result: GIRK2 activator)
